Results as given in PubChem BioAssay AID1159580 (chemical genetic matrix, 2015).
In all, about 5,500 compounds went through this assay and about 2,000 (36%) were called active. Roughly 18% stayed inconclusive and do not appear here. Rule as the data show it: active = normalized growth mostly below about 0.91 (no sharp cut-off); inconclusive = no clear call, values can overlap the other calls; inactive = mostly above about 0.92. The list shows a part of the results.

Experiment: chemical genetic growth profiling, strain panel (AID 1159580);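 also: tested at 20 µM; growth read once vehicle control cultures reached saturation at 30 °C; 1 = growth at the plate median or of vehicle wells; lower values mean less growth of the strain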
Details: growth OD

Measured: normalized growth

Cc1[nH]c2ccccc2c1CN(C)C
inactive: S. cerevisiae deletion strains, locus YJR075W, strain HOC1, active compounds read low 1.03 | S. cerevisiae deletion strains, locus YKL009W, strain mrt4, active compounds read low 0.974 | S. cerevisiae deletion strains, locus YKL068W, active compounds read low 1.01 | S. cerevisiae deletion strains, locus YKL085W, strain MDH1 (second series), active compounds read low 0.997 | S. cerevisiae deletion strains, locus YKL085W, strain MDH1, active compounds read low 0.997 | S. cerevisiae deletion strains, locus YKL160W, strain elf1, active compounds read low 1.01 | S. cerevisiae deletion strains, locus YKL190W, strain CNB1, active compounds read low 1.02 | S. cerevisiae deletion strains, locus YKR001C, strain vps1, active compounds read low 1.01 | S. cerevisiae deletion strains, locus YKR026C, strain gcn3, active compounds read low 1.02 | S. cerevisiae deletion strains, locus YKR091W, strain srl3, active compounds read low 1.01 | S. cerevisiae deletion strains, locus YLL001W, strain dnm1, active compounds read low 1.01 | S. cerevisiae deletion strains, locus YLL026W, active compounds read low 1.02 | S. cerevisiae deletion strains, locus YLL041C, strain sdh2, active compounds read low 1.01 | S. cerevisiae deletion strains, locus YLR027C, strain aat2, active compounds read low 1.01 | S. cerevisiae deletion strains, locus YLR039C, strain RIC1, active compounds read low 1.1 | S. cerevisiae deletion strains, locus YLR058C, strain SHM2, active compounds read low 1.03 | S. cerevisiae deletion strains, locus YLR102C, strain apc9, active compounds read low 1 | S. cerevisiae deletion strains, locus YLR113W, strain HOG1, active compounds read low 1 | S. cerevisiae deletion strains, locus YLR221C, strain rsa3, active compounds read low 1.01 | S. cerevisiae deletion strains, locus YLR258W, strain gsy2, active compounds read low 1 | S. cerevisiae deletion strains, locus YLR262C, strain YPT6 (second series), active compounds read low 1.01 | S. cerevisiae deletion strains, locus YLR262C, strain YPT6, active compounds read low 1.05 | S. cerevisiae deletion strains, locus YLR268W, strain sec22, active compounds read low 0.979 | S. cerevisiae deletion strains, locus YLR320W, strain mms22, active compounds read low 1.04 | S. cerevisiae deletion strains, locus YLR330W, strain CHS5, active compounds read low 1 | S. cerevisiae deletion strains, locus YLR342W, strain FKS1 (second series), active compounds read low 1.02 | S. cerevisiae deletion strains, locus YLR342W, strain FKS1, active compounds read low 1.01 | S. cerevisiae deletion strains, locus YLR357W, strain rsc2, active compounds read low 1 | S. cerevisiae deletion strains, locus YLR370C, strain arc18, active compounds read low 1.03 | S. cerevisiae deletion strains, locus YLR371W, strain rom2, active compounds read low 1.01 | S. cerevisiae deletion strains, locus YLR384C, strain iki3, active compounds read low 1.03 | S. cerevisiae deletion strains, locus YLR418C, strain cdc73, active compounds read low 0.983 | S. cerevisiae deletion strains, locus YML016C, strain PPZ1, active compounds read low 0.996 | S. cerevisiae deletion strains, locus YML032C, strain rad52, active compounds read low 0.981 | S. cerevisiae deletion strains, locus YML120C, strain ndi1, active compounds read low 1.01 | S. cerevisiae deletion strains, locus YML124C, strain tub3, active compounds read low 0.991 | S. cerevisiae deletion strains, locus YMR058W, strain fet3, active compounds read low 1.02 | S. cerevisiae deletion strains, locus YMR078C, strain ctf18, active compounds read low 0.991 | S. cerevisiae deletion strains, locus YMR125W, strain sto1, active compounds read low 1.01 | S. cerevisiae deletion strains, locus YMR129W, active compounds read low 1.02 | S. cerevisiae deletion strains, locus YMR205C, strain PFK2, active compounds read low 1.06 | S. cerevisiae deletion strains, locus YMR223W, strain ubp8, active compounds read low 0.977 | S. cerevisiae deletion strains, locus YMR231W, strain pep5, active compounds read low 1.02 | S. cerevisiae deletion strains, locus YMR263W, strain SAP30, active compounds read low 1.02 | S. cerevisiae deletion strains, locus YMR307W, strain GAS1, active compounds read low 1.15 | S. cerevisiae deletion strains, locus YNL067W, strain RPL9B, active compounds read low 1.02 | S. cerevisiae deletion strains, locus YNL071W, strain lat1, active compounds read low 1.01 | S. cerevisiae deletion strains, locus YNL128W, strain TEP1, active compounds read low 1 | S. cerevisiae deletion strains, locus YNL183C, strain NPR1, active compounds read low 0.94 | S. cerevisiae deletion strains, locus YNL209W, strain ssb2, active compounds read low 1.04 | S. cerevisiae deletion strains, locus YNL233W, strain BNI4, active compounds read low 1.05 | S. cerevisiae deletion strains, locus YNL248C, strain rpa49, active compounds read low 1.02 | S. cerevisiae deletion strains, locus YNL250W, strain rad50, active compounds read low 0.98 | S. cerevisiae deletion strains, locus YNL271C, strain bni1, active compounds read low 0.995 | S. cerevisiae deletion strains, locus YNL298W, strain CLA4, active compounds read low 0.985 | S. cerevisiae deletion strains, locus YNL307C, strain MCK1, active compounds read low 1 | S. cerevisiae deletion strains, locus YNL322C, strain KRE1 (second series), active compounds read low 1.02 | S. cerevisiae deletion strains, locus YNR049C, strain mso1, active compounds read low 1.03 | S. cerevisiae deletion strains, locus YNR052C, strain pop2, active compounds read low 0.994 | S. cerevisiae deletion strains, locus YOL012C, strain htz1 1.39 | S. cerevisiae deletion strains, locus YOL147C, strain pex11, active compounds read low 0.993 | S. cerevisiae deletion strains, locus YOR001W, strain rrp6, active compounds read low 1.02 | S. cerevisiae deletion strains, locus YOR061W, strain CKA2, active compounds read low 1.02 | S. cerevisiae deletion strains, locus YOR069W, strain VPS5, active compounds read low 0.995 | S. cerevisiae deletion strains, locus YOR070C, strain gyp1, active compounds read low 1.02 | S. cerevisiae deletion strains, locus YOR080W, strain dia2, active compounds read low 1.03 | S. cerevisiae deletion strains, locus YOR083W, strain WHI5, active compounds read low 1.01 | S. cerevisiae deletion strains, locus YOR106W, strain vam3, active compounds read low 1.04 | S. cerevisiae deletion strains, locus YOR136W, strain idh2, active compounds read low 0.975 | S. cerevisiae deletion strains, locus YOR144C, strain elg1, active compounds read low 0.999 | S. cerevisiae deletion strains, locus YOR184W, strain ser1, active compounds read low 1.02 | S. cerevisiae deletion strains, locus YOR231W, strain MKK1, active compounds read low 0.987 | S. cerevisiae deletion strains, locus YOR265W, strain rbl2, active compounds read low 1.02 | S. cerevisiae deletion strains, locus YOR270C, strain vph1, active compounds read low 1.07 | S. cerevisiae deletion strains, locus YOR290C, strain snf2, active compounds read low 1.01 | S. cerevisiae deletion strains, locus YOR316C, strain cot1, active compounds read low 0.992 | S. cerevisiae deletion strains, locus YPL051W, strain arl3, active compounds read low 1.03 | S. cerevisiae deletion strains, locus YPL055C, strain LGE1, active compounds read low 1.06 | S. cerevisiae deletion strains, locus YPL078C, strain atp4, active compounds read low 1 | S. cerevisiae deletion strains, locus YPL106C, strain sse1, active compounds read low 1.04 | S. cerevisiae deletion strains, locus YPL240C, strain hsp82, active compounds read low 1.01 | S. cerevisiae deletion strains, locus YPL256C, strain CLN2, active compounds read low 0.991 | S. cerevisiae deletion strains, locus YPR119W, strain clb2, active compounds read low 0.992 | S. cerevisiae deletion strains, locus YPR141C, strain kar3, active compounds read low 1 | S. cerevisiae deletion strains, locus YPR163C, strain tif3, active compounds read low 0.996 | S. cerevisiae deletion strains, locus YPR167C, strain met16, active compounds read low 0.988 | S. cerevisiae deletion strains, strain wtn01, active compounds read low 0.966 | S. cerevisiae strains, strain wild type, active compounds read low 1.03
